Activity calls are given as the source filed them.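 The calls were made as follows: active = compounds inhibiting cruzain with a measured inhibition constant Ki under 100 µM; inactive = the rest.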
The compounds below were run against Cruzipain (Trypanosoma cruzi) (UniProt P25779) (assay: Confirmation Competitive Binding Assay for Inhibitors of Cruzain). Details: recombinant cruzain, Z-FR-AMC fluorogenic cleavage, Ki.
Chain of Cruzipain (Trypanosoma cruzi) (P25779 123-467 limits assumed): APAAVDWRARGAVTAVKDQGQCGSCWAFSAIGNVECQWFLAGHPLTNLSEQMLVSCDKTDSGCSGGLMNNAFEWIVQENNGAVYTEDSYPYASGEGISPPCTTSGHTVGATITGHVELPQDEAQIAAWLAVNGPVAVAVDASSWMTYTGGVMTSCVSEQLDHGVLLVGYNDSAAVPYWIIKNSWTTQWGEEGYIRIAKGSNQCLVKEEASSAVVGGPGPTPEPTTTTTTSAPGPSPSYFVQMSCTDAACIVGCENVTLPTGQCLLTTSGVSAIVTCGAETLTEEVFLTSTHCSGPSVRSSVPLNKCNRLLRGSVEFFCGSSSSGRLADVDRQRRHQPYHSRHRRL
Method: Cruzain is a cysteine protease from the tropical parasite Trypanosoma cruzi. This assay protocol is for follow-up Ki determination of cruzain inhibitors of interest. Cruzain inhibition was determined using a competitive binding assay. See following references for additional details: Jadhav A, et al. J Med Chem. 2010 Jan 14;53(1):37-51. Mott BT, et al. J Med Chem. 2010 Jan 14;53(1):52-60. Assay Provider: Shoichet, Brian; University of California, San Fancisco Screening Center PI: Austin, C.P. Screening Center: NIH Chemical Genomics Center [NCGC]
Cruzain activity was measured by monitoring the cleavage of the fluorogenic substrate Z-Phe-Arg-aminomethylcoumarin (Z-FR-AMC). All cruzain assays were performed in Sodium Acetate 0.1 M pH 5.5 and in the presence of 5 mM dithiothreitol (DTT). The final concentration of cruzain was 0.4 nM, and the substrate concentration was 2.5 uM (Km = 2 uM), except for Ki determination, when the Z-FR-AMC varied from 0.31 to 20 uM, in two fold increments. Assays were conducted in presence of 0.01% Triton X-100. Assays were followed for five minutes, and activity was calculated based on initial rates. […] Data was analyzed with Prism 4 (GraphPad), and Ki values were determined from Lineweaver-Burk and Dixon plots.
With `O=C(COc1ccccc1Br)NCCc1nc2ccccc2[nH]1` the Potency was 2 µM (active). For `Cc1ccc(C)c(OCCn2c(CCNC(=O)C3CCCCC3)nc3ccccc32)c1`, the Potency was 2 µM (active).
